According to PubChem BioAssay:
“And” between values parts separate entries of the source, which are not always exact repeats. Equal values may be shown once. A number with no mark means an inactive call. The rule behind the calls is not given here.

Target: Pantothenate synthetase (Mycobacterium tuberculosis (strain ATCC 25618 / H37Rv)) (UniProt P9WIL5)
Assay: Recombinant Mtb pantothenate synthetase (PanC) inhibitors, coupled enzyme, confirmatory (AID 375);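 note: 0% = full reaction with vehicle and 100% = no enzyme background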
Conditions: coupled enzyme assay; at 10 µM, active compounds read high

Chain of Pantothenate synthetase (Mycobacterium tuberculosis (strain ATCC 25618 / H37Rv)) (P9WIL5 whole entry, looked up): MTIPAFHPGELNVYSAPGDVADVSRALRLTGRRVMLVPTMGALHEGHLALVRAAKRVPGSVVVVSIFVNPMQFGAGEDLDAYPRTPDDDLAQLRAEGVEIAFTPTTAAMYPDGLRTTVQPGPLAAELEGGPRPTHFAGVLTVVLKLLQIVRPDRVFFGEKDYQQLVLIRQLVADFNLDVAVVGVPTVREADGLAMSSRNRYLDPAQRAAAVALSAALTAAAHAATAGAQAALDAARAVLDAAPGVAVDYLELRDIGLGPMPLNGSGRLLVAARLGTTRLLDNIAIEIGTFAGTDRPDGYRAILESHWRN

Row | SMILES | inhibition
1 | Cc1nnc(N2C(=O)c3oc4ccccc4c(=O)c3C2c2ccco2)s1 (stereo not given) | 2%
2 | Cn1c(=O)[nH]c(=O)c2c1nc(CN1CCN(c3cccc(Cl)c3)CC1)n2CCc1ccccc1 | 4%
3 | CCOc1cccc(OCCOCCN2CCCC2)c1 | 8%
4 | Cc1ccccc1-c1nc(CS(=O)(=O)CC(=O)N(C)C2CCCCC2)c(C)o1 | 0%
5 | CC(C)C(NC(=O)c1ccccc1NC(=O)c1ccco1)C(=O)O (stereo not given) | 4%
6 | CCOCCn1cnc2sc(C(=O)NCC(=O)OCC)c(C)c2c1=O | 10%
7 | Fc1cccc(Cl)c1Cn1nnc2c(NCc3ccccn3)ncnc21 | 0%
8 | c1ccc(CN(CC2=NCCN2)c2ccccc2)cc1 | 0% and 2%
9 | CCN(CC)CCn1c(=N)n(CCO)c2ccccc21 | 0%
10 | O=C(NCCN1CCCC1)C1COc2ccccc2O1 (stereo not given) | 3%
11 | CCCC(=O)Nc1nnc(Sc2ccc(N(C)C)cc2)s1 | 0%
12 | COC(=O)c1cc(NS(=O)(=O)c2ccc3c(c2)CCC(=O)N3)cc(C(=O)OC)c1 | 0%
13 | Cc1[nH]c2ccccc2c(=O)c1CN1CCCCC1 | 0%
14 | CCOC(=O)C1CCN(C(=O)c2c(-c3c(Cl)cccc3Cl)noc2C)CC1 | 0%
15 | COc1ccccc1-c1noc(-c2cccnc2)n1 | 13%
16 | O=C1NC(c2ccco2)Nc2ccccc21 (stereo not given) | 0%
17 | Cn1c(=O)c2c(nc(NCCCO)n2CCc2ccccc2)n(C)c1=O | 0%
18 | CCn1c(SCC(=O)N2c3ccccc3CCc3ccccc32)nc2c1c(=O)n(C)c(=O)n2C | 1%
19 | COc1ccc(N=c2scc(-c3ccc(S(=O)(=O)N4CCOCC4)cc3)n2CCCO)cc1 | 0%
20 | CCOC(=O)C1CCN(C(=O)CSc2n[nH]c(=O)[nH]c2=O)CC1 | 0%

Row | SMILES | inhibition
21 | CCC(CCC(=O)Nc1cccc(C(=O)O)c1)C(=O)O (stereo not given) | 2%
22 | CC1(C)S[C@@H]2[C@H](NC(=O)[C@H](N)c3ccccc3)C(=O)N2[C@H]1C(=O)O | 2%
23 | CC(=O)c1cc(-c2ccccc2)n(CC(=O)N2CCN(C3CCCC3)CC2)c1C | 11%
24 | COC(=O)C(C)C1Sc2ccccc2NC1=O (stereo not given) | 11%
25 | O=C(OCc1nnc(-c2ccccc2)o1)C1=COCCO1 | 0%
26 | CC1=C(C(=O)NCc2ccccc2)C(c2ccccc2OCC(N)=O)NC(=O)N1 (stereo not given) | 0%
27 | CN1CCC(NC(=O)c2cccs2)CC1 | 2%
28 | Cc1nc2cc(NC(=O)N3CC4(C)CC3CC(C)(C)C4)ccc2n1C (stereo not given) | 8%
29 | Cc1cccc(NC(=O)c2cc3ccccc3o2)c1 | 5%
30 | CC(C)COc1ccc(C2NC(=O)NC2=O)cc1 (stereo not given) | 0%
31 | Cn1cccc1Cc1nnc(SCC(N)=O)n1-c1ccc(F)cc1 | 0%
32 | COc1ccc(N2CCN(C(=O)CSc3ccccc3N)CC2)cc1 | 0%
33 | Cc1cc(C)cc(-n2ccnc2SCC(=O)Nc2ccc3c(c2)OCCO3)c1 | 0%
34 | NC(=O)CSc1nnc(-c2cnccn2)n1-c1ccccc1 | 0%
35 | CCCCn1nnnc1NCc1cccs1 | 0%
36 | O=C1CN(C(=O)COC(=O)c2ccccc2NC(=O)c2ccco2)c2ccccc2N1 | 0%
37 | Cc1cccc(N2CCN(C(=O)C3CCCN(S(=O)(=O)c4cnc[nH]4)C3)CC2C)c1 (stereo not given) | 0%
38 | CC1CCN(Cc2nc3c(c(=O)n(C)c(=O)n3C)n2Cc2cccc3ccccc23)CC1 | 0%
39 | O=C(CSc1nnc(COc2ccc(Cl)cc2)o1)OC1CCCCC1 | 0%
40 | Cc1ccc(CSc2nc3c(c(=O)[nH]2)C(c2ccncc2)C2=C(CCCC2=O)N3)cc1 (stereo not given) | 4%
